Some compounds were tested as several samples or in several runs, with calls that do not always agree. Activity calls are given as the source filed them. How the source made its calls: active means hit-call score of the fitted dose curve at least 0.9, where 1 is the maximum; inactive means score below 0.9.
These compounds were tested against human Peroxisome Proliferator-activated Receptor alpha (PPARa) Agonism, conducted at France lab site, PPARA (gene 5465) (UniProt Q07869) (assay: ERF_FR_NR_COA_hPPARA: Eurofins (ERF) Nuclear Receptor (NR) Functional Coactivator Assay for human Peroxisome Proliferator-activated Receptor alpha (PPARa) Agonism, conducted at France lab site).
Chain of human Peroxisome Proliferator-activated Receptor alpha (PPARa) Agonism, conducted at France lab site, PPARA (gene 5465) (Q07869 whole entry, looked up): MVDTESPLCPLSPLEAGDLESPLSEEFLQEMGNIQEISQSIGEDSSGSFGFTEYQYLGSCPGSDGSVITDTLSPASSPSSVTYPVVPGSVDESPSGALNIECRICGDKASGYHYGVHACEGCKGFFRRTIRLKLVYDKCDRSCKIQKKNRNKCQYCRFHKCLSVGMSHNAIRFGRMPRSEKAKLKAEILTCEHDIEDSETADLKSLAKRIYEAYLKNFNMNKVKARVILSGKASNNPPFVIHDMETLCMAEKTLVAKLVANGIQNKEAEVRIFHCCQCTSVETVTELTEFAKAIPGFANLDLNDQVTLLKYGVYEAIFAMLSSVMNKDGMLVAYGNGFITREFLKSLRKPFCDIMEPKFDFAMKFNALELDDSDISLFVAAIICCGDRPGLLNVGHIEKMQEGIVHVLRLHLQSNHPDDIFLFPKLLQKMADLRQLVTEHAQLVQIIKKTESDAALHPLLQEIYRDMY
Procedure: ERF_FR_NR_COA_hPPARA is a biochemical, single-readout assay that uses extracted gene-proteins in a cell-free assay. Measurements were taken 2 hours after chemical dosing in a 384-well plate. See PPARalpha Human NHR Functional Agonist Coactivator Assay, Cerep.ERF_FR_NR_COA_hPPARA is an assay component calculated from the ERF_FR_NR_COA_hPPARA assay. It is designed to measure FRET using a type of binding reporter as detected by fluorescence intensity of GW7647 with fluorimetry technology.Data from the assay component ERF_FR_NR_COA_hPPARA was analyzed at the assay endpoint, ERF_FR_NR_COA_hPPARA, in the positive analysis fitting direction relative to DMSO as the negative control and baseline of activity. Using a type of binding reporter, gain-of-signal activity can be used to understand changes in binding as they relate to gene PPARA. To generalize the intended target to other relatable targets, this assay endpoint is annotated to the nuclear receptor intended target family, where the subfamily is non-steroidal.
Human cells are incubated for 3 hours at room temprature with GW7647 as control activator. Test Sample Requirements: Minimum for 1) Screen: 75 ul of 10 mM stock or 1 mg (pre-weighed) powder (assuming FW =<500 and purity 100%).

Row | Compound | outcome | AC50
1 | O=C(O)C(F)(F)C(F)(F)C(F)(F)C(F)(F)C(F)(F)C(F)(F)C(F)F | inactive | –
2 | O=C(CC(=O)C(F)(F)C(F)(F)C(F)(F)F)c1cccs1 | inactive | –
3 | O=C(Cl)C(F)(F)C(F)(F)C(F)(F)C(F)(F)C(F)(F)C(F)(F)F | inactive | –
4 | O=C(O)C(F)(F)C(F)(F)C(F)(F)C(F)(F)C(F)(F)C(F)(F)F | inactive | –
5 | CC(C)(Oc1ccc(C(=O)c2ccc(Cl)cc2)cc1)C(=O)O | inactive | –
6 | O=C(O)C(F)(F)OC(F)(F)C(F)(F)OC(F)(F)F | inactive | –
7 | O=C(O)C(F)(F)C(F)(F)C(F)(F)C(F)(F)C(F)(F)C(F)(F)C(F)(F)F | inactive | 3.17 µM (active)
8 | O=S(=O)(O)C(F)(F)C(F)(F)C(F)(F)C(F)(F)C(F)(F)C(F)(F)C(F)(F)C(F)(F)F | inactive | –
9 | CN(CCOc1ccc(CC2SC(=O)NC2=O)cc1)c1ccccn1 (stereo not drawn) | inactive | –
10 | O=C(O)C(F)(F)C(F)(F)C(F)(F)C(F)(F)C(F)(F)C(F)(F)C(F)(F)C(F)(F)Cl | inactive | –
11 | O=C(O)CCC(F)(F)C(F)(F)C(F)(F)F | inactive | –
12 | O=S(=O)(O)C(F)(F)C(F)(F)C(F)(F)C(F)(F)C(F)(F)C(F)(F)F | inactive | –

Source: PubChem BioAssay AID2284367 (EPA ToxCast)
